Source: the supplement of paper PMC6555819

Each sequence was assayed on PPARg:RXRa 30nM:10nM, anti-RXR (NR concentration 30 nM, RXRa partner concentration 10 nM) (assay: PBM binding z-score (relative to random genomic background probes); higher = stronger binding; sequences stand for … in GC…GCGATTGACAGCGTAGAATGAAGG).
Procedure, shortened: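 Binding buffer was PBS pH 7.4 with 2% milk, 0.02% Triton X-100, 1 mM DTT, 0.2 mg/mL BSA and 0.4 mg/ml salmon testes DNA. In it, ligand-free nuclear receptor dimers were incubated 1 h on custom Agilent 4×180K protein-binding microarrays carrying double-stranded probes. Antibodies against each partner (one per run) detected binding, and z-scores were calculated against random background probes after regression normalization of scanned fluorescence.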

Row | Sequence | PBM binding z-score
1 | TCAGACAGGTGAAGGTAACCCAGGTACGCAGTCG | 3.53
2 | CCTTACGGGTCAAGGTTATAACACGGGTGGTACG | 2.22
3 | CAAACTAGGTCACGAAGGGTCAAAGTCGAATGAC | 7.11
4 | GGAACGAGGGCAAAGTCGATAGCATCTGTCGACG | 0.954
5 | TGAATGAGGTTATAAGAACAGGGAACGTTGCAAA | 0.909
6 | CCTAGCAGGCCAGGGTCACTAAAGCATTTCGCTT | -0.365
7 | ATCGAAAGGTCGAGGTGAATATAGAGAAAGGGAA | 1.51
8 | GCATATAGGTAATACAAGGTGAAAGTGCGATTGT | 1.04
9 | AATACAGGGTCACTAGGCCATAGTAGGTACGAAT | 3.65
10 | GCTTCTAGGTCAACTGATGGTCAGCTAAAGCTCG | 3.01
11 | TCATATAGGTAAATGCTAGGTGACAGTCCGATCT | 3.61
12 | CCTACTGGGCCATTCAGAGGTCATTCATCATATG | 0.754
13 | TCATATAGTTAAAGGTGAAAGTCGAACGATATGA | 3.96
14 | CCTTACGGGTCACGGACAGGTTATAGCATTTGGA | 3.37
15 | CCGACTGGGGCATAAGGTTACGATAAGCCAGCCC | 1.47
16 | GCTAGCAGGCCATTTGGCTCACTCAATGACGGGC | -0.918
17 | CCTACTGGGCCAAAGTTCATTGATTCCAATGCTC | 9.33
18 | ACAGACCGGTGAGTGAAGGTAACTCAGCTGGACG | -0.631
19 | TCTGCTAGGTCAACGACGGTCAGCTAATCTGCTA | 1.76
20 | ACTAGTTGGTCAGTTGAGGTCACACACAATTCGG | 0.914

Row | Sequence | PBM binding z-score
21 | ACTTACGGGTCAACGAGGTTAGAGCACGCGTATA | 2.15
22 | TTACCAAGGTGAGCTAAGGTCGTTGATCCAACTC | 0.431
23 | CGAACGAGGGCATGAGTTGATAGCCAATGCCGAT | 0.255
24 | ATCTCTAGGTAAAAGTTCAGTGGATCCCGAGGAT | 7.58
25 | GCTGCTAGTTCAGGTTGGTCAGCTAACGGGTACG | -0.906
26 | TCATATCGGTAAATGCTAGGTGAAAGTCCGATCT | 3.69
27 | ATGGAAAGGTCGAGGTGAGTATAGAGAAAGGGAA | 1.44
28 | CGAACTAGGTAATTGACAGGACAGTGAATAGTAA | 0.0511
29 | TAGCCCAGGTCATGCGGGCCAGTATAGTGTCGGC | 0.267
30 | CCTACTGGGCCATCATGTCATTGATATCAACGTT | 0.718
31 | TATACAGGCTCAAAGGCCAGAGTACGAATGTCGA | 0.77
32 | ATCTCTAGGTAAAGCTAGTTCAGTGAATGCAAAT | 0.0636
33 | ATCTCTAGGTAAACATAGTTCAGTGAATGCAAAT | 0.499
34 | CCAGACAGGTGAGAAGGTATCTCAGCCTCGATTA | -0.296
35 | ATCGAGAGGTCGAAGGTGAGTATACCCACCCGAA | 1.81
36 | CCTACTGGACCAAAGGTCATTGATTCCAATGCTC | 10.5
37 | CGTCCAAGGTCAGCAGGCCAGTGAAAGCGACGTG | 0.155
38 | AGAATGACGTTACCAAAGATCAGGGAAACGCTTG | 0.189
39 | TCTGGGAGGACACGAAGGTCAGAGCTTTCCAGAG | 1.51
40 | ATACCAAGGTGATCGTGAGGTCGTTGTTACTAAC | -0.301
